In the library only some 21% were active in any assay of this set; here they are far more common.
Pf growth 48h – inhibits P. falciparum growth in the first generation, 48 h; P. falciparum luciferase growth in erythrocytes, 48 h; Potency, µM (titrated, usually from 28.7 µM), for inactives: at the top dose activity change, negative = inhibition, actives largely listed as inhibitors; 5.9% of 310,000 active; note: potency is the fitted concentration of half-maximal effect; % is set by controls: 0 for no effect and ±100 for the full control effect
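Here the parasites carry a stable luciferase gene and grow inside erythrocytes in Albumax-based RPMI medium with compound for one erythrocytic cycle. Activity is scored as loss of luminescent signal.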
Cycloheximide cs – counter-screen for Shiga toxin inhibitors: cycloheximide protein synthesis inhibition; cell reporter, cycloheximide protein synthesis inhibition counterscreen; max response, %; 12% of 300,000 active; AID 2314; in the data active = max response mostly above about 13%, no sharp cut-off; inactive = mostly below about 14%; note: read at 38.3 µM for the half of the compounds with a filed dose; 0% is about no effect
NS1 inh – inhibitors of influenza NS1 protein function. AID 2326. 0.4% of 270,000 active. Potency, µM (top dose mostly 46.1 µM), for the others: at the highest dose activity, positive = more growth; calls by dose curve; note: potency is the fitted concentration of half-maximal effect; actives are rising curves; nearly all actives have a fitted effect of over 50% in size
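A cell-based growth assay was used: compounds that relieve NS1-induced slow growth of budding yeast raise OD600. Assay medium was yeast nitrogen base with ammonium sulphate and -URA supplement, pH 6.0, with 2% galactose.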
Shiga toxin inh – blocks Shiga toxin action in Vero cells; Vero cells, Shiga toxin protein synthesis inhibition reporter; inhibition, % at 38.7 µM; 9.2% of 290,000 active; in the data active = inhibition mostly above about 28%, no sharp cut-off; inactive = mostly below about 43%; note: 0% is about no effect
Pf growth 96h – P. falciparum growth inhibition at 96 hour, primary screen for plastid delayed-death inhibitors. Potency, µM (titrated, usually from 28.7 µM), without a hit: at the top dose activity change, negative = inhibition, actives largely listed as inhibitors. AID 504834. P. falciparum luciferase reporter growth, 96 h. 6.9% of 320,000 active; note: potency is the fitted concentration of half-maximal effect; % is set by controls: 0 for no effect and ±100 for the full control effect
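Parasite growth measured via integrated firefly luciferase reporter in P. falciparum. Infected erythrocytes at 2% hematocrit, 0.05% parasitemia final were treated 96 hours at 37 C under 5% CO2, and luminescence was read.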
FBPA Giardia inh – blocks Giardia fructose-bisphosphate aldolase activity; A8B2U2; purified Giardia FBPA; Potency, µM (titrated, usually from 59.6 µM), for inactives: at the top dose activity, negative = inhibition, hits mostly inhibitors; 0.71% of 290,000 active; note: potency is the fitted concentration of half-maximal effect; % is set by controls: 0 for no effect and ±100 for the full control effect; nearly all actives have a fitted effect of over 55% in size
Target sequence (A8B2U2 whole entry, looked up): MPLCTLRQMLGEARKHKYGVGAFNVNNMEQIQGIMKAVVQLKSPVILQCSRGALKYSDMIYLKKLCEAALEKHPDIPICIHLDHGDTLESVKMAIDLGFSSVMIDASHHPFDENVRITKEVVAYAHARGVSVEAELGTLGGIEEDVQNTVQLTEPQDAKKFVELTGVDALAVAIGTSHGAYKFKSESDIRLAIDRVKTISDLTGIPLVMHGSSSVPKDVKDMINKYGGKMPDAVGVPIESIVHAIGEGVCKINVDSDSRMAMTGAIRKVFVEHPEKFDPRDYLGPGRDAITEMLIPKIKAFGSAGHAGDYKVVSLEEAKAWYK
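40 nM FBPA preincubated 10 min at RT with compound (up to 57.5 uM final), then substrate plus GAPDH/TPI/NAD/arsenate coupling and diaphorase/resazurin added. Fluorescence read after 20 min at RT, 525/598 nm.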
* hit, by the source's call; ? = inconclusive; . = not tested or not shown. Unless noted, calls come from the whole dose curve; as a rule, active = well fitted curve in the direction sought with a large enough effect; inconclusive = small, poorly fitted or top-dose-only effect, or another doubt; inactive = no such curve, though single readings can be large; an effect the other way counts as inactive or inconclusive.

SMILES	Pf growth 48h	Cycloheximide cs	NS1 inh	Shiga toxin inh	Pf growth 96h	FBPA Giardia inh
O=C(O)C/C(=C\c1ccc2c(c1)OCO2)c1nc2ccccc2s1	77.7%	32.1*	-59.1%	69.0*	87.3%	.
CC(C)CCC[C@@H](C)[C@H]1CC[C@H]2[C@@H]3CC[C@@H]4C[C@H](O)CC[C@]4(C)[C@H]3CC[C@]12C	-3.6%	.	.	.	-16.7%	.
CCC(C)C(=O)Nc1nc2ccc(S(C)(=O)=O)cc2s1 (configuration not stated)	9.2%	19.8*	2.8%	36.8*	?	-1.9%
Cc1cc(NC(=O)CN2C(=O)NC(CC(C)C)C2=O)ccc1Br (configuration not stated)	-14.0%	.	.	.	7.1%	.
CCN(CC)C(C(=O)Nc1ccc(C(C)C)cc1)c1ccc2c(c1)OCO2 (configuration not stated)	8.28µM*	-4.9	-16.2%	-19.7	107.3%	-11.6%
CCOC(=O)c1c(NC(=O)CSc2nnnn2-c2ccccc2OCC)sc2c1CC(C)(C)NC2(C)C	10.4µM*	.	.	.	8.28µM*	.
COc1ccc(Br)cc1CN(C)C(=O)Cc1ccc(OC)c(S(=O)(=O)N2CCOCC2)c1	?	.	.	.	6.57µM*	.
COc1ccc(-c2cc3ccc(OCC(C)=O)cc3oc2=O)cc1	231.7%	57.1*	-19.0%	126.7*	230.4%	6.9%
Cc1ccccc1Nc1nc(N)nc(COC(=O)c2ccccc2)n1	190.7%	81.5*	-5.9%	78.9*	470.9%	-4.0%
O=C(Nc1nc(-c2ccccn2)cs1)Nc1ccc(F)cc1F	1.47µM*	35.0*	-24.4%	84.5*	1.65µM*	?
O=C(Nc1ccccc1F)Nc1cc(Cl)ccc1-n1cncn1	0.3%	-6.0	6.3%	-11.2	16.2%	7.6%
Cc1ccnc(NC(=O)CCC(=O)N(CC(=O)NCc2ccccc2)Cc2ccccc2)c1	3.1%	4.3	-19.6%	33.9	59.1%	3.4%
C=CCSc1nnc(-c2sc(-c3ccccc3)nc2C)n1C	-8.0%	41.6*	-12.3%	16.6	15.9%	-27.3%
Cc1ccccc1-c1cncnc1NC1CCNCC1	.	.	.	.	.	-3.0%
COc1cc2[nH]ccc(=O)c2cc1OC	-1.3%	-4.6	-5.2%	19.7	4.5%	-11.2%
COc1ccc(OC)c(CCNC(=O)CC2Oc3ccccc3NC2=O)c1 (configuration not stated)	.	-5.0	-33.1%	-16.3	-17.4%	0.2%
COc1ccccc1/C=C/C(=C1/C(=O)N(c2ccccc2)N=C1C)c1ccc(C)cc1	15.6%	-1.7	8.3%	-8.8	11.7µM*	0.6%
COc1ccc(C(=O)NN=C(Cc2ccccc2)Cc2ccccc2)cc1OC	11.3%	0.2	4.8%	10.9	-10.8%	0.9%
COC(CNC(=O)c1ccc2nc3ccccc3c(=O)n2c1)OC	18.1%	10.2	-4.1%	3.7	30.7%	6.4%
N#Cc1ccc(-c2csc(NNC(=O)c3ccc(Br)cc3)n2)cc1	1.65µM*	5.6	28.6%	16.5	2.94µM*	6.4%
CC1CCN(c2ccc(NC(=O)C3CCCN3S(=O)(=O)c3ccc(F)cc3)cc2)CC1 (configuration not stated)	?	.	.	.	11.7µM*	.
COC(=O)c1cccc(NC(=O)c2cc3ccccc3o2)c1	9.28µM*	29.3*	-72.9%	35.3*	22.5%	-9.4%
COc1ccccc1C(=O)NCC(=O)OC(C)C(=O)NC1CCCCC1C (configuration not stated)	-18.7%	.	.	.	-21.6%	.
CC(=NC1CCCC1)c1c(C)[nH]n(-c2nc3ccccc3s2)c1=O	251.9%	40.4*	-2.1%	75.2*	485.2%	11.2%
COc1cccc2c(=O)n(CC(=O)Nc3ccccc3F)ccc12	43.4%	27.0*	25.5%	22.7*	25.2%	5.6%
Cn1c(=O)c2c(nc(SCC(=O)N3CCc4ccccc4C3)n2C)n(C)c1=O	-0.3%	7.3	-32.9%	8.2	10.4µM*	1.1%
O=C(O)CC(CC(=O)Nc1ccc2ccccc2n1)c1ccccc1 (configuration not stated)	22.5%	-3.3	1.7%	5.3	5.0%	18.3%
Cc1ccc(-c2nnc(Nc3ccc(CC(N)=O)cc3)c3ccccc23)cc1S(=O)(=O)NCC1CCCO1 (configuration not stated)	0.828µM*	-1.5	-0.9%	9.1	?	-8.0%

High-throughput results: PubChem, National Center for Advancing Translational Sciences (NCATS)
